Laboratory results: PubChem BioAssay AID1863 (Southern Research Specialized Biocontainment Screening …, 2009)
About 480 (0.16%) of roughly 300,000 compounds were called active.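 How the source made its calls: active means inhibition over 29.93%, a cutoff 3 SD above the screen mean, later confirmed by dose response; inconclusive means inhibition over 29.93% but no dose response follow-up; inactive means inhibition at most 29.93% or unconfirmed.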 A selection follows. Entries with a potency or affinity are not part of this list.

Test: inhibitors of PhoP regulon expression, primary screen, Salmonella Typhimurium, GFP reporter (AID 1863);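 further: 0% = low Mg2+ inducing control and 100% = high Mg2+ repressing control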
Conditions: S. Typhimurium PhoP-regulated promoter GFP reporter, 4 h; at 50 µM; hits give high values

inhibition, inactive:
C=CCNC(=O)c1cn(CC)c2cc(N3CCN(C(=O)c4ccco4)CC3)c(F)cc2c1=O 5.05%
CCn1cc(C(=O)O)c(=O)c2cc(F)c(N3CCN(C(=S)NC(=O)c4ccccc4Br)CC3)cc21 8.64%
CCn1cc(C(=O)NCCc2ccccc2)c(=O)c2cc(F)c(N3CCN(C)CC3)cc21 -0.827%
CCn1cc(C(=O)NCc2ccccc2)c(=O)c2cc(F)c(N3CCN(C(=O)c4ccco4)CC3)cc21 6.24%
CCC(CO)NC(=O)c1ccccc1C(F)(F)F (stereo unspecified) 2.52%
O=C(O)C1C2CCC(O2)C1C(=O)Nc1ccccc1Br (stereo unspecified) -9.38%
COC(=O)c1ccccc1NC(=O)C1CCN(C(=O)Cc2ccccc2)CC1 3.37%
CCOC(=O)COc1c(Br)cc(/C=C2\SC(=O)N(CC(=O)N3CCCC3)C2=O)cc1OC 5.47%
COc1ccc(N(C(=O)CNC(=O)c2cccs2)C(C(=O)NC2CCCC2)c2ccncc2)cc1 (stereo unspecified) -0.95%
Cc1nc2nc3c(cn2n1)C(=O)CC(C)(C)C3 -6.32%
CC(C)n1c(SCC(=O)NC2CC2)nnc1-c1ccco1 3.76%
CCOC(=O)CSc1nc2c(c(=O)n1-c1ccc(OCC)cc1)SCC2 -4.68%
Cc1ccc(C(=O)c2no[n+]([O-])c2C(=O)c2ccc(C)cc2)cc1 -26.5%
COc1ccc(C(=O)c2no[n+]([O-])c2C(=O)c2ccc(OC)cc2)cc1 -73.5%
Cc1ccc(S(=O)(=O)NN2C(=O)c3ccccc3NC2c2ccccc2O)cc1 (stereo unspecified) 2.27%
Cc1onc(-c2ccccc2)c1C(=O)NC(=S)NNC(=O)c1ccccc1O 18.4%
Cc1onc(-c2ccccc2)c1C(=O)NC(=S)NNC(=O)c1ccc(O)cc1 -7.99%
CC(C)[C@@H](COc1ccccc1)N1CCN(Cc2ccccc2)CCC1=O 11.4%
Cc1ccc(N(CC(=O)NC2CCCCC2)C(=O)CNC(=O)c2cccs2)cc1 5.02%
CNC[C@H](CC1CCCCC1)NC[C@H](CO)NCC1(c2ccccc2)CC1 5.82%
CNC[C@H](CC1CCCCC1)NC[C@H](CO)NCCc1cccc(C(F)(F)F)c1 13%
Cc1ccccc1NC(=O)NC1(C(=O)NCc2ccco2)CCCCC1 -5.56%
Cc1cccc(NC(=O)CSc2nnc(-c3ccncc3)n2CC2CCCO2)c1 (stereo unspecified) 0.37%
Clc1ccc2[nH]c3c(NCCN4CCOCC4)ncnc3c2c1 -2.52%
Clc1ccc2[nH]c3c(NCC4CCCO4)ncnc3c2c1 (stereo unspecified) 17.8%
COc1ccc(NC(=O)CSc2cc(C(=O)c3nccn3C)c3ccccc3n2)cc1 3.48%
CCOc1ccc(NC(=O)c2cc(Cl)nc3ccccc23)cc1 1.03%
C=CCNc1nc(Nc2ccccc2F)nc(OCC)n1 -4.99%
Cc1ccc(-c2nc(NCc3ccco3)c3ccccc3n2)cc1 23.9%
Fc1ccccc1-c1nc(NCc2ccco2)c2ccccc2n1 -13.7%
Cc1ccccc1Nc1nc(NCc2ccco2)c2ccccc2n1 25.6%
OCCNc1nc(NCc2ccccc2)c2ccccc2n1 3.19%
Oc1ccccc1Nc1nc(NCc2ccccc2)c2ccccc2n1 -0.55%
COc1ccccc1Nc1nc(NCc2ccco2)c2ccccc2n1 48%
CCc1noc(C)c1C(=O)Nc1ncc(C)s1 2.49%
CCC(Oc1ccccc1)C(=O)Nc1nc2ccccc2[nH]1 (stereo unspecified) -3.54%
Cc1ccc2cc(C(c3nnnn3C3CCCC3)N(Cc3ccco3)Cc3cccs3)c(=O)[nH]c2c1 (stereo unspecified) -2.55%
CN1CCc2c(sc3nc(NCCO)n(-c4cccc(Cl)c4)c(=O)c23)C1 -3.53%
CC(Oc1ccccc1)C(=O)N=C1SC2CS(=O)(=O)CC2N1c1ccc(F)cc1 (stereo unspecified) -3.91%
O=S(=O)(Nc1nc2ccccc2nc1NCC1CCCO1)c1ccc(F)cc1 (stereo unspecified) 6.59%
Cc1cc2ncn(/N=C/c3ccc([N+](=O)[O-])s3)c2cc1C -6.99%
Cc1cccc(C)c1NC(=O)CNCC(=O)Nc1c(C)cccc1C 0.56%
O=C(O)c1cccc(NC(=O)c2ccc3c(c2)C(=O)N(CC2CCCO2)C3=O)c1 (stereo unspecified) -1.15%
Cc1ccc(C)c(NC(=O)CCC(=O)N/N=C/c2cc([N+](=O)[O-])ccc2O)c1 8.86%
O=C(CSc1nc2ccccc2s1)NCc1cc([N+](=O)[O-])ccc1O -4.94%
O=C(CSc1nc2ccccc2s1)N/N=C/c1ccccc1C(=O)O -5.31%
O=C(CSc1ccccn1)N/N=C/c1cccc([N+](=O)[O-])c1 0.8%
O=[N+]([O-])c1ccc(/C=N/Nc2ccccn2)cc1 4.65%
O=[N+]([O-])c1cccc(/C=N/Nc2ccccn2)c1 -2.55%
COc1cc([N+](=O)[O-])cc(/C=N/NC(=O)CSc2ccccn2)c1O 24.8%
Cc1cc(Cl)ccc1NC(=O)CCC(=O)N/N=C/c1cc([N+](=O)[O-])ccc1O 12.1%
O=C1CCc2cc(NS(=O)(=O)c3ccccc3)cc3c2N1CCC3 3.44%
CCOC(=O)C1(Cc2ccc(Cl)cc2)CCN(C2CCC2)CC1 -6.48%
CC(C)c1nc(SCC(=O)Nc2cccc(S(N)(=O)=O)c2)n[nH]1 -17.9%
COc1ccc(CC(=O)Nc2nc(-c3ccccc3)c(C(C)=O)s2)cc1OC 5.08%
COc1ccc(S(=O)(=O)N2CCC(C(=O)NCCCc3ccccc3)CC2)cc1 -11.5%
CC(C)N=C(N)N=C(N)Nc1ccc(Cl)cc1 -0.65%
NC(N)=NC(=S)Nc1ccc(Cl)cc1 -3.56%
O=C(NCc1ccccc1)c1cncc(Br)c1 3.01%
CC1CCC2(CC1)NC(=O)N(CC(=O)c1cn(CCC#N)c3ccccc13)C2=O (stereo unspecified) -10.8%
Cc1cc(C)n2nc(C(=O)OCC(=O)c3c[nH]c4ccccc34)nc2n1 10.2%
COc1ccc(CNC(=O)CSc2nnc(NC(=O)C3CC3)s2)cc1 -0.4%
Oc1ccccc1/C=N/Nc1nccnc1Cl 25.1%
Oc1ccccc1/C=N/Nc1ncc(Br)cn1 -2.93%
Oc1ccc(/C=N/Nc2nccnc2Cl)cc1 5.13%
Oc1c(Cl)cc(Cl)cc1/C=N/Nc1ncc(Br)cn1 6.58%
Cc1ccccc1-n1c(SCC(=O)N/N=C/c2sccc2C)nc2ccccc2c1=O -15.1%
Cc1nn2c(-c3ccc(S(=O)(=O)N4CCN(C)CC4)o3)nnc2c2ccccc12 1.51%
Cc1cc2c(cc(C(=O)NCc3cccnc3)n2Cc2ccc(Cl)cc2)o1 13%
COc1ccc(N2CCOCC2)c(NC(=O)c2cccnc2)c1 0.01%
CCN(Cc1cn2cccnc2n1)C1CCCCC1 -4.78%
Cc1nc(N)nc(Cl)c1Cc1ccc(Cl)cc1 2.03%
Cc1nc2ccc(Cl)cc2nc1C -3.83%
O=[N+]([O-])c1cc2c(cc1CN1CCN(c3ccc(F)cc3)CC1)OCO2 -3.23%
CCOc1ccc(-c2nc(S(=O)(=O)c3ccccc3)c(NC)o2)cc1 -1.53%
COCCCNC(=O)CCCN1C(=O)c2cccnc2Sc2ccccc21 -9.37%
COc1ccc(N2CCN(c3nc4c(C)cccn4c(=O)c3/C=C(\C#N)C(N)=O)CC2)cc1 0.07%
COc1cc(Cl)ccc1OCc1cc(C(=O)N2CCC(N(C)C)C2)no1 (stereo unspecified) 4.49%
O=[N+]([O-])c1cccc2c(N3CCOCC3)ccnc12 -2.73%
COCc1cc(CN2CCCC2)c(O)c2ncccc12 0.6%
CN1CCN(Cc2cc(COCc3ccccc3)c3cccnc3c2O)CC1 21%
Oc1c(CN2CCCCC2)cc(Br)c2cccnc12 -2.58%
O=[N+]([O-])c1cc(CN2CCN(c3ccccc3)CC2)c(O)c2ncccc12 14%
O=C(Oc1c(CN2CCOCC2)cc(Cl)c2cccnc12)c1ccccc1Cl 13.4%
O=C(COC(=O)c1cc[n+]([O-])cc1)Nc1c(Cl)cccc1C(F)(F)F 0.58%
Cc1occc1-c1nnc(SCCNCCO)o1 -0.93%
CCn1ccnc1[C@@H]1C[C@H]2CN(Cc3cccc(Cl)c3)C(=O)[C@]23CCCN13 3.68%
CCN1C(=O)CSc2ccc(C(=O)NCc3ccc(OC)cc3)cc21 -1.69%
COc1ccc(S(=O)(=O)NN=C2CCCC2)cc1 1.9%
O=C(c1oc(=O)c2ccccc2c1-c1ccccc1)N1CCC(O)CC1 18.1%
CCOc1ccccc1N1CCN(CC(=O)Nc2ncc(C)s2)CC1 -2.9%
Oc1cccc(C=NCc2ccccc2)c1 4.18%
O=C(Cc1ccccc1)N/N=C/c1cc(Br)cc(Br)c1O -8.98%
Oc1c(Br)cc(Br)cc1C=NCc1ccc(F)cc1 10.4%
Oc1cccc(/C=N/N=C/c2cccc(O)c2O)c1O 16.2%
CCOc1ccccc1N(CC(=O)N/N=C(\C)c1cccc(Br)c1)S(C)(=O)=O -0.46%
